Results as given in PubChem BioAssay AID1415 (NMMLSC, 2008).
The whole screen tested about 220,000 compounds, of which about 710 (0.32%) were called active. The sample holds actives, similar compounds and a random draw of the others, so the mix is not that of the screen. Cut-off read from the data, not from the text of the source: active = binding response below about 49% or above about 150%; inactive = in between.

molecular target: Guanine nucleotide-binding protein G(o) subunit alpha (Homo sapiens) (UniProt P09471); assay: RGS4-Galphao interaction inhibitors and enhancers – biochemical, multiplexed bead flow cytometry, primary screen (AID 1415); conditions: at 10 µM, actives lie on both sides;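 note: fluorescent Galphao activated with aluminum fluoride binding bead-coupled RGS4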
Sequence (P09471 whole entry, looked up): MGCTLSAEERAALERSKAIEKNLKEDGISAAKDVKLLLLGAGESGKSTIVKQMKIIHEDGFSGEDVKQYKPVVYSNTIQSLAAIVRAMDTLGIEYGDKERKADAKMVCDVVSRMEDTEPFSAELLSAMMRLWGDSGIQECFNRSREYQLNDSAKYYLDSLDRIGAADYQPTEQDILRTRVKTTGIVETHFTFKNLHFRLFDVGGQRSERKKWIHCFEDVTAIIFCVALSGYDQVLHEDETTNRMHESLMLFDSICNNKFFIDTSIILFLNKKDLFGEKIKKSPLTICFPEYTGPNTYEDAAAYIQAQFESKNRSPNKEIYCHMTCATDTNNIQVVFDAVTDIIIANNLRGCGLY

Compound	binding response (% of control)
CCOC(=O)C1Cn2c(nc3c(c2=O)C(C)(CC)Cc2ccccc2-3)S1 (stereo not given)	93% (inactive)
Cc1cc(N2CCOCC2)nc(-c2ccc(Br)cc2)n1	95.9% (inactive)
O=C(CC1SCCNC1=O)Nc1ccc(Cl)cc1 (stereo not given)	102% (inactive)
NS(=O)(=O)c1ccc(Nc2nc(-c3ccccc3)cs2)cc1	106% (inactive)
CCCCOC(=O)Cn1c(=N)n(CCN(CC)CC)c2ccccc21	184% [activator] (active)
Cc1ccc(Cn2ccc(NC(=O)c3cc(C(C)C)on3)n2)cc1	49% (active)
C#CCOCCOCCOCCNc1nc(N2CCN(C(=O)[C@H](C(C)C)n3cc(CCO)nn3)CC2)nc(N2CCN(C(=O)[C@H]([C@@H](C)CC)n3cc(CCCN=C(N)N)nn3)CC2)n1	101% (inactive)
COc1cc(C(=O)OCc2ccc([N+](=O)[O-])cc2)cc(OC)c1OC	98.2% (inactive)
O=C(CN1CCCCCC1)N1c2ccccc2Sc2ccc(C(F)(F)F)cc21	89.3% (inactive)
COCC(C)n1c(C)cc(C(=O)COc2ccc(C)nc2[N+](=O)[O-])c1C (stereo not given)	99.8% (inactive)
CC(Nc1nc(N2CCN(CCO)CC2)nc2ccccc12)c1ccccc1 (stereo not given)	100% (inactive)
COc1c(O)cc2oc(-c3ccc(O)c(O)c3)cc(=O)c2c1O	90.8% (inactive)
COCCNC(=S)N/N=C/c1c(C)[nH]c2ccccc12	159% [activator] (active)
CCOc1cccc(OCCCOc2cccc3cccnc23)c1	93% (inactive)
CCN(CC)CCOc1ccc2c(c1)C(=NNC(=O)c1ccccn1)c1cc(OCCN(CC)CC)ccc1-2	172% [activator] (active)
CC(=O)c1ccc(S(=O)(=O)N2CCN(C(=O)/C=C/c3ccc4ccccc4n3)CC2)cc1	84% (inactive)
CCOC(=O)C1Sc2[nH]c(=O)sc2C(c2ccc(Cl)cc2)C1C(=O)OCC (stereo not given)	-41.2% (active)
COc1cc(C(CCN2CCN(c3ccccc3)CC2)c2c(OC)cc(OC)c3ccc(=O)oc23)cc(OC)c1OC (stereo not given)	101% (inactive)
Cc1cc(C)cc(N(C(C)C(=O)Nc2c(C)n(C)n(-c3ccccc3)c2=O)S(C)(=O)=O)c1 (stereo not given)	102% (inactive)
CCCn1nnnc1NC(=O)COc1ccc(Cl)cc1C	22.6% (active)
Cc1ccc(NC(=O)c2oc(=O)c3ccccc3c2-c2ccccc2)c(C)c1	105% (inactive)
[O-][n+]1c2c(nn1-c1ccc(Cl)c(Cl)c1)-c1nonc1CC2	106% (inactive)
COc1cc(/C=C/C(=O)N2c3ccccc3Sc3ccc(C(F)(F)F)cc32)cc(OC)c1OC	103% (inactive)

Compound	binding response (% of control)
N#Cc1nc(COc2ccc(-c3ccccc3)cc2)oc1NCc1cccnc1	153% [activator] (active)
CCn1c(=N)n(CC(=O)c2cccc(OC)c2)c2ccccc21	98.3% (inactive)
COC(=O)CCCC1=CC2=C(c3ccccc3)C(=O)C(C)(OC(=O)C3CCCC3)C(=O)C2=CN1c1ccc(OC)cc1 (stereo not given)	97% (inactive)
COc1ccccc1CCNC(=O)c1cnccn1	97.6% (inactive)
CCOC(=O)c1ccc(NC(=O)c2nc[nH]c2C(=O)NCc2ccccc2)cc1	103% (inactive)
CCOC(=O)c1c(C)[nH]c(C2=NNC(=NC(C)COC)SC2)c1C (stereo not given)	92.4% (inactive)
Cn1c(SCC(=O)N2CCCc3ccccc32)nc2ccccc2c1=O	89.2% (inactive)
CCCSc1nc(NCc2ccco2)c2c3c(sc2n1)COC(C)(CC)C3 (stereo not given)	104% (inactive)
CC(Oc1ccccc1)C(=O)Nc1oc(-c2ccco2)c(-c2ccco2)c1C#N (stereo not given)	96.1% (inactive)
O=C(Nc1cc(Cl)cc(Cl)c1)C(NCCCO)c1ccccc1 (stereo not given)	102% (inactive)
COc1cc(OC)nc(NC(=O)CCl)n1	101% (inactive)
COc1ccc(C)cc1NC(=O)CSc1ccc(Cl)cc1	105% (inactive)
Nc1ccccc1Sc1cc(Cl)nnc1Cl	97.6% (inactive)
O=C(COc1ccc(Cl)cc1)N1CCN(c2cccc(C(F)(F)F)c2)CC1	101% (inactive)
O=C(c1ccc(Br)o1)N(c1ccccn1)C1CCCCC1	92.3% (inactive)
CCOc1ccccc1NC(=O)CCN1CCN(S(=O)(=O)c2ccc(OC)cc2)CC1	97% (inactive)
CCN(CC)CCn1cnc2c1c(=O)n(CCOC(=O)c1cc(OC)c(OC)c(OC)c1)c(=O)n2C	155% [activator] (active)
COCCCNC(=O)CN1CCN(Cc2ccccc2Cl)C1=O	103% (inactive)
O=C(CSC1=NCCS1)Nc1nc(-c2ccccc2)cs1	83.7% (inactive)
C/C(=N\NC(=S)NC(C)C)c1ccc(C(C)(C)C)cc1	102% (inactive)
CCOC(=O)N1CCN(C(=O)COc2ccc(Cl)cc2C)CC1	102% (inactive)
CCOC(=O)C1=C(C)NC(=O)N(C(C)=O)C1c1ccc(Cl)cc1 (stereo not given)	115% (inactive)
Cc1ccc(-c2c[n+](=O)c3c(n2[O-])CCC3)cc1	101% (inactive)

Compound	binding response (% of control)
CCNC(=O)CC1C(=O)N(c2ccc(F)cc2)C(=O)N1CCc1sccc1C (stereo not given)	99.7% (inactive)
Cc1ccc(N2C(=O)C3C(c4ccccc4)(C2=O)C3(c2ccccc2)c2ccccc2)cc1 (stereo not given)	8.37% (active)
O=C(COc1ccccc1)N1CCc2ccccc2C1	103% (inactive)
Cc1cccc(S(=O)(=O)CC(=O)Nc2nc(-c3ccccc3)cs2)c1	183% [activator] (active)
N#Cc1nc(-c2ccc(OCc3ccccc3)cc2)oc1NCCCN1CCOCC1	100% (inactive)
OCCC1CN(Cc2cccc(OC3CCCC3)c2)CCN1Cc1ccsc1 (stereo not given)	100% (inactive)
CSc1ccc(/C=C/C(=O)NC23CC4CC(CC(C4)C2)C3)cc1	99.9% (inactive)
O=C(c1ccc(=O)oc1)N1CCC(C(O)(c2ccccc2)c2ccccc2)CC1	100% (inactive)
COCCCNC(=S)N(Cc1ccccc1)Cc1ccc(F)cc1	106% (inactive)
CCOC(=O)c1c(Cc2ccc(Cl)cc2)c[nH]c1C	102% (inactive)
CN(C)c1ccc(/C=N/NC(=O)c2ccc(Cn3cc(Br)cn3)o2)cc1	98.7% (inactive)
Cc1cc(NC(=O)OC(C)C)ccc1-c1ccc(NC(=O)OC(C)C)cc1C	96.1% (inactive)
Cc1c(S(=O)(=O)NCc2ccccc2)c(=O)n(C)c(=O)n1C	103% (inactive)
N#Cc1ccc(CSc2nnc3ccccn23)cc1	101% (inactive)
Nc1ccc(C(=O)OCC(=O)NC2CCCc3ccccc32)cc1[N+](=O)[O-] (stereo not given)	98.3% (inactive)
Cc1cc(=O)n2[nH]c(-c3sccc3-n3c(C)ccc3C)cc2n1	50.1% (active)
COc1ccc(CCNS(=O)(=O)c2cccc3cccnc23)cc1OC	97.9% (inactive)
CCOCCCNC(=O)C(NC(=O)c1ccc(=O)[nH]c1)c1ccc(Cl)cc1 (stereo not given)	98.1% (inactive)
CN1CCN(C(CNS(=O)(=O)c2cccs2)c2cccnc2)CC1 (stereo not given)	0.16% (active)
Cn1c(=O)c2c(n(Cc3ccccc3)c1=O)NC(=O)C2CC(=O)N1CCc2ccccc2C1 (stereo not given)	21.4% (active)
Cc1nc(NNC(=O)c2ccccc2)cc(-c2ccccc2)n1	101% (inactive)
C=CCN1CC(C)/C(=N\O)CC1C (stereo not given)	99.6% (inactive)
O=S(=O)(NC(=S)Nc1ccccc1)c1ccc(F)cc1	103% (inactive)

Compound	binding response (% of control)
COC(=O)c1c(C)oc(C)c1S(=O)(=O)NCc1ccc(Cl)cc1	98.2% (inactive)
CS(=O)(=O)c1sc(C(=O)NC(=S)Nc2ccc(OC(F)(F)F)cc2)c2c1C=CCC2	113% (inactive)
COc1ccccc1NC(=O)C[n+]1ccccc1	96% (inactive)
CCCC(=O)n1nc(-c2ccccc2)nc1N	25.8% (active)
C=C(C)C(=O)Nc1cccc(C2=NOC3(C2)C[C@H](C(N)=O)N(C(=O)C(c2ccccc2)c2ccccc2)C3)c1 (stereo not given in full)	100% (inactive)
Cc1[nH]c2ccccc2c1/C=N\NC(=O)Cn1nnc(-c2ccccc2)n1	102% (inactive)
CCc1n[nH]c(=S)n1/N=C/c1c[nH]c2ccc(Br)cc12	103% (inactive)
Cc1cccc(CSc2nc3c(c(=O)n2C)SCC3)c1	98.4% (inactive)
CCOc1ccccc1Oc1cn[nH]c1-c1ccc(OC)cc1O	99% (inactive)
COCCCN1C(=O)C(=O)/C(=C(/O)c2ccc3c(c2)CC(C)O3)C1c1cccnc1 (stereo not given)	95% (inactive)
Cc1ccc(NC(=O)NCC(c2cccnc2)N2CCOCC2)cc1 (stereo not given)	105% (inactive)
CCC(=O)NC(Nc1cc(C)ccn1)(C(F)(F)F)C(F)(F)F	104% (inactive)
CC(CC(=O)C1C(C)C=CCC1(C)C)NNC(N)=O (stereo not given)	101% (inactive)
CN1CCN(S(=O)(=O)c2ccc(N3CCN(S(=O)(=O)c4cccs4)CC3)nc2)CC1	101% (inactive)
COc1cc(NC(=O)CSc2nnc3ccc(-c4ccncc4)nn23)cc(OC)c1	98.4% (inactive)
O=C(Nc1ccn(Cc2ccccc2)n1)c1cccc(F)c1	97.8% (inactive)
CC(NC(=O)C(=O)Nc1nccs1)c1ccccc1 (stereo not given)	94.3% (inactive)
O=C(CSc1ccc2nnc(-c3ccccc3)n2n1)N1CCCc2ccccc21	156% [activator] (active)
COCCNC(=S)Nc1cc(S(=O)(=O)N2CCOCC2)ccc1N1CCCCC1	97.4% (inactive)
CC(C)C(NS(=O)(=O)c1cccs1)C(=O)Nc1nc(C(C)(C)C)cs1 (stereo not given)	99% (inactive)
Cc1cc(NC(=O)COc2ccc(Cl)cc2Cl)n(CCC#N)n1	94.6% (inactive)
